Screening data from PubChem.
RXFP1 ag = qHTS Assay for Agonists of the Relaxin Receptor RXFP1; Relaxin receptor 1 (Homo sapiens), Q9HBX9; HEK293T-RXFP1 cAMP TR-FRET, 30 min; response scale: percent of porcine relaxin response, buffer zero; Potency, µM (titrated, usually from 57.5 µM), without a hit: at the highest dose activation, most hits filed as activators; 370,000 tested, 0.3% active; AID 2676, 2010; active means well fitted activation curve with a large enough effect; further: potency means the concentration at half of the fitted maximal effect; nearly all actives have a fitted effect of over 60% in size
Target sequence (Q9HBX9 whole entry, looked up): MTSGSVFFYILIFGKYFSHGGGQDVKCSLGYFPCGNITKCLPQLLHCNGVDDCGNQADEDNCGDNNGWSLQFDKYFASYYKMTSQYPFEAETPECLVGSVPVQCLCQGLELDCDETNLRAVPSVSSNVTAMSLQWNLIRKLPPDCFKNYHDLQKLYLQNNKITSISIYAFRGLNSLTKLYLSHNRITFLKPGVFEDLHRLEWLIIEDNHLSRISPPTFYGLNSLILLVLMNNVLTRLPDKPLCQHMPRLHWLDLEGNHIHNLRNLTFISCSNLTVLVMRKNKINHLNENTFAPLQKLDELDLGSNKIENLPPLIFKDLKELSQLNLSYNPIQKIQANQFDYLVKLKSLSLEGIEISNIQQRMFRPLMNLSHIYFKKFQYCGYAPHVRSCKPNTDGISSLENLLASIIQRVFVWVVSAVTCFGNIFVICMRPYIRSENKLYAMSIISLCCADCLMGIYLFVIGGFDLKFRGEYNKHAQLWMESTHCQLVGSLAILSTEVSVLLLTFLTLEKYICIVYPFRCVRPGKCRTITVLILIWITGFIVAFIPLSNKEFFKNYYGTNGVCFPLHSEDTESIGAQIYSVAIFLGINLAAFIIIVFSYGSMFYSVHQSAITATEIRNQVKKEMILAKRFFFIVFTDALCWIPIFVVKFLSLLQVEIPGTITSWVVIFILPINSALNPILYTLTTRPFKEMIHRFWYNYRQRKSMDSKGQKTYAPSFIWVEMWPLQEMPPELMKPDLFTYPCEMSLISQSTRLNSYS
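cAMP rise read by TR-FRET after 30 min, 37C compound exposure (up to 58 uM) in RXFP1-transfected HEK293 cells with Ro 20174 present. EC50 from Hill-equation fits, with 29 nM porcine relaxin as 100% and buffer as basal.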
KCNH2 3.1 inh = qHTS for Inhibitors of KCHN2 3.1: Mutant qHTS; Potassium voltage-gated channel subfamily H member 2, brain isoform KCNH2 3.1 (human); U2OS KCNH2 3.1, thallium flux FluxOr; stronger effect = lower value; activity change, % (tested at about 1.8 µM); 340,000 tested, 0.95% active; AID 720553, 2013;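 active means maximum activity change below -70%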;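 further: thallium influx rate constant from kinetic fluorescence after stimulation buffer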
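Thallium flux read-out: FluxOr dye with Red40 quencher in HBSS/HEPES, 45 min at RT. Rate constants from kinetic reads were normalized to positive and negative DMSO controls. Cells: U2OS virally expressing the 3.1 isoform.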
pAkt inh = HTS Assay for Inhibitors of Akt Phophorylation: Primary Screen. 360,000 tested, 0.32% active. Neuro2A IGF-stimulated pAkt S473 HTRF, 20 min; stronger effect = lower value. activity change, % for hits at 50 µM; in the data active means activity change below about -80%
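Single-point screen (50 µM final compound) in Neuro2A cells stimulated 20 min with 6 nM IGF at 37 deg C. After lysis, Ser473-phosphorylated Akt read by HTRF (ex 330 nm, em 615/665 nm) as the 665/615 ratio.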
hERG WT inh = qHTS for Inhibitors of KCHN2 3.1: Wildtype qHTS; Voltage-gated inwardly rectifying potassium channel KCNH2 (Homo sapiens), Q12809; 340,000 tested, 0.37% active; activity change, % at 1.84 µM; AID 720551, 2013; U2OS, BacMam KCNH2, thallium flux FluxOr; stronger effect = lower value;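 active means maximum activity change below -70%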
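U2OS cells were transduced with wild-type KCNH2 virus (2.03 x 10^8 / mL) for 4 h at room temperature, then cultured overnight at 37 C. Thallium flux was read with FluxOr dye. Rate constants were normalized to DMSO controls.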
RXFP1 antagonist = qHTS Assay for Antagonists of the Relaxin Receptor RXFP1; 350,000 tested, 0.59% active; Relaxin receptor 1 (Homo sapiens), Q9HBX9; HEK293-RXFP1, relaxin-stimulated cAMP HTRF, 30 min; stronger effect = lower value; activity change, negative = inhibition, % at 57.5 µM; AID 1259400, 2018;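 active means activity change of -60% or lower, but not beyond a set lower limit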
* = called active by the depositor. The list is not random: actives were taken first. Their share in the collection is about 1.7%. On the % scale 0 is the no-effect control and ±100 the full control effect.

`CCc1ccc(C2CC(c3ccccc3Cl)Nc3nc(N)nn32)cc1` (stereo not drawn) gave RXFP1 ag 1%, KCNH2 3.1 inh -1, pAkt inh inactive, hERG WT inh 4 and RXFP1 antagonist inconclusive.
C(=N\Nc1nc(N2CCOCC2)nc(N2CCOCC2)n1)/c1cccnc1 was read as RXFP1 ag -1%, KCNH2 3.1 inh -16, pAkt inh -82%*, hERG WT inh -12 and RXFP1 antagonist -11.
Cc1ccc(Sc2cc(C(=O)NCCCN(C)C)c3ccccc3n2)cc1 was read as RXFP1 ag 1%, KCNH2 3.1 inh -42, pAkt inh inactive, hERG WT inh 18 and RXFP1 antagonist -18.
COc1cccc(C(=O)/C=C/Nc2cc(C)ccc2O)c1 was read as RXFP1 ag 3%, KCNH2 3.1 inh 3, pAkt inh inactive, hERG WT inh -22 and RXFP1 antagonist -78*.
`Cc1ccc(Cl)cc1N1CCN(C(=O)c2ccc(C)c(-n3c(C)nc4cccnc43)c2)CC1` gave RXFP1 ag -1% and RXFP1 antagonist -64*.
`CN(C)CCN(Cc1ccco1)C(=O)c1oc2ccccc2c1NC(=O)COc1ccccc1` gave RXFP1 ag 3%, KCNH2 3.1 inh -95*, pAkt inh inactive, hERG WT inh -33 and RXFP1 antagonist 11.
O=C(Nc1cccc(-c2cccc(Cl)c2)c1)C1CCN(Cc2ccon2)CC1 was read as RXFP1 ag -4%, KCNH2 3.1 inh -48, pAkt inh inactive, hERG WT inh 38 and RXFP1 antagonist -29.
O=C(/C=C/c1cccc([N+](=O)[O-])c1)N1CCN(C(=O)c2ccco2)CC1 was read as RXFP1 ag 4%, KCNH2 3.1 inh 1, pAkt inh inactive, hERG WT inh 4 and RXFP1 antagonist 5.
`O=C(CN1C(=O)c2ccc([N+](=O)[O-])cc2C1=O)NC1CCS(=O)(=O)C1` (stereo not drawn) gave RXFP1 ag 0%, KCNH2 3.1 inh -3, pAkt inh inactive, hERG WT inh 3 and RXFP1 antagonist -13.
`COc1cc(NC(=O)c2cc(-c3ccccc3)on2)cc(OC)c1OC` gave RXFP1 ag 1%, KCNH2 3.1 inh 3, pAkt inh inactive, hERG WT inh -4 and RXFP1 antagonist 5.
For Cc1nc(SCC(=O)N2CCOCC2)c2c(C)c(C)sc2n1 the results were RXFP1 ag 10%, KCNH2 3.1 inh 4, pAkt inh inactive, hERG WT inh -16 and RXFP1 antagonist 8.
For CN(C(=O)COC(=O)CCc1c[nH]c2ccccc12)C(c1ccccc1)c1ccccc1 the results were RXFP1 ag -3%, KCNH2 3.1 inh -80*, pAkt inh inactive, hERG WT inh -5 and RXFP1 antagonist -9.
Screening Clc1cccc(-c2nnc(SC/C=C/c3ccccc3)n2Cc2ccco2)c1 returned RXFP1 ag 2%, KCNH2 3.1 inh -98*, pAkt inh inactive, hERG WT inh -17 and RXFP1 antagonist 5.
Screening CCOC(=O)C(=Cc1ccc(-c2ccsc2C(=O)OC)o1)C(=O)OCC returned RXFP1 ag 0%, KCNH2 3.1 inh 5, pAkt inh inactive, hERG WT inh -2 and RXFP1 antagonist -10.
For O=S(=O)(Nc1cccc(-c2ccc(N3CCCCCC3)nn2)c1)c1cccc(F)c1 the results were RXFP1 ag 2%, KCNH2 3.1 inh 0, hERG WT inh 36 and RXFP1 antagonist 11.
For O=C(CN1C(=O)c2ccccc2C1=O)NC1CCS(=O)(=O)C1 (stereo not drawn) the results were KCNH2 3.1 inh -85*, pAkt inh inactive, hERG WT inh 3 and RXFP1 antagonist 5.
Screening O=C(COC(=O)C1COc2ccccc2O1)Nc1ccc2c(c1)CCC2 (stereo not drawn) returned RXFP1 ag 1%, KCNH2 3.1 inh 1, pAkt inh inactive, hERG WT inh -7 and RXFP1 antagonist -32.
For CCOC(=O)CNC(=O)c1ccc(C)cc1 the results were RXFP1 ag -1%, KCNH2 3.1 inh 2, pAkt inh inactive, hERG WT inh -1 and RXFP1 antagonist -7.
For COC(=O)c1sc(N2C(=O)C(O)=C(C(=O)c3ccc(C)o3)C2c2cccs2)nc1C (stereo not drawn) the results were RXFP1 ag 13µM*, KCNH2 3.1 inh -11, pAkt inh inactive, hERG WT inh -4 and RXFP1 antagonist -20.
For O=C(Nc1ccc(Br)cc1Cl)N1CCOCC1 the results were RXFP1 ag 2%, KCNH2 3.1 inh 16, pAkt inh inactive and RXFP1 antagonist 1.
For COc1ccc(NC(=O)CN2CCN(CC(=O)Nc3ccccc3Cl)CC2)cc1 the results were RXFP1 ag 0%, KCNH2 3.1 inh -85*, pAkt inh inactive, hERG WT inh -21 and RXFP1 antagonist 4.
For Oc1ccccc1CN1CCC(C(O)(c2ccccc2)c2ccccc2)CC1 the results were RXFP1 ag 4%, KCNH2 3.1 inh -86*, pAkt inh inactive, hERG WT inh 3 and RXFP1 antagonist -9.
For O=C(NNC(=O)C1CC=CCC1C(=O)O)c1cccs1 (stereo not drawn) the results were RXFP1 ag 0%, KCNH2 3.1 inh 8, pAkt inh inactive, hERG WT inh 3 and RXFP1 antagonist -1.
CCOC(=O)C1=C(C)N(C)C(C)=C(C(=O)OCC)C1c1ccc(Cl)cc1 was read as RXFP1 ag 1%, KCNH2 3.1 inh -26, pAkt inh inactive, hERG WT inh -7 and RXFP1 antagonist -61*.
CCOC(=O)CN1C(=O)N[C@@H](c2ccccc2)[C@H](C(C)=O)[C@H]1C was read as KCNH2 3.1 inh -82*, pAkt inh inactive and hERG WT inh -12.
For CC(CCc1ccc(O)cc1)NC(c1ccccc1)c1ccc(Cl)cc1 (stereo not drawn) the results were RXFP1 ag -1%, KCNH2 3.1 inh -33, pAkt inh inactive, hERG WT inh 16 and RXFP1 antagonist -26.
Screening O=c1oc2cc(O)ccc2cc1-c1nc2c(s1)CCc1ccccc1-2 returned RXFP1 ag 6%, KCNH2 3.1 inh -32, pAkt inh inactive, hERG WT inh -157* and RXFP1 antagonist 4.
Screening CCCCSc1nc2c(cnn2-c2ccc(C)c(C)c2)c(=O)[nH]1 returned RXFP1 ag 0%, KCNH2 3.1 inh 8, pAkt inh inactive and hERG WT inh 5.
Screening O=[N+]([O-])c1cccc(CSc2nnc3ccccn23)c1 returned RXFP1 ag 25µM*, KCNH2 3.1 inh -8, pAkt inh inactive, hERG WT inh -3 and RXFP1 antagonist 3.
